Experiment: probe aNOTCH2 binding on compound microarray – biochemical, small-molecule microarray, 635/667 nm fluorescence, primary screen (AID 1121);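 also: score merges feature fluorescence read at 667 nm with its signal to noise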
Settings: higher = more signal

Row | SMILES | composite z-score
1 | C[C@@H]1NC(=O)[C@@H](Cc2ccccc2)NC(=O)[C@@]23C(=O)N[C@@H](Cc4ccccc4)C2[C@H](C)[C@@]2(C)O[C@H]2C3/C=C/C/C=C\CNC1=O (stereo partly specified) | -0.125
2 | COc1cccc(C)c1NC(=O)O[C@H]1[C@H](OC(=O)Nc2ccc3c(c2)OCO3)[C@@H](OC(=O)Nc2ccc3c(c2)OCO3)[C@@H](OC)O[C@@H]1CO | -0.0714
3 | C=C(COC)/C(=C/C[C@H](OC(=O)c1ccncc1)c1ccc(CO)o1)c1cnc2ccccc2c1 | -0.123
4 | CC(C)=C1C(=O)C(c2ccccc2)=C2CN3C(=O)N(CCc4ccccc4)C(=O)[C@]3(Cc3ccc(C(F)(F)F)cc3)[C@H]21 | 0.134
5 | CCCCNC(=O)c1ccc(C#CC(C)(C)C)c(OC(C)=O)c1 | -0.181
6 | C=CCC(OC(C)=O)[C@@H]1[C@@H](N(Cc2cccc3ccccc23)C(=O)Cc2ccc(OC)cc2)c2cc(OCCCO)ccc2N1C(=O)c1ccc(-c2ccccc2)cc1 (stereo partly specified) | -0.0895
7 | COc1cc(NN2C(C(O)c3ccc(N(C)C)cc3)C=CC3C(=O)N(c4ccccc4)C(=O)C32)cc(OC)c1OC (stereo unspecified) | 0.0606
8 | CCCC[C@@H](O)C1=C(COC)C[C@H]2C(=O)N(C)C(=O)[C@H]2[C@H]1CO | -0.217
9 | CC1CC/C=C\[C@H]2OC34C=CCN(c5ccc6ccccc6c5)C(=O)[C@H]3N(CCCO)C(=O)[C@@H]4C2C(=O)O1 (stereo partly specified) | -0.16
10 | CC(C)C(CO)N1C(=O)[C@@H]2[C@H]3C(=O)OCC=C[C@H]3OC23C=CCN(c2ccc(Cl)cc2)C(=O)[C@@H]13 (stereo partly specified) | -0.117
11 | CCCN1C(=O)[C@@]2(Cc3ccccc31)N=C(c1ccc(OCCCO)cc1)O[C@H]2c1ccccc1 | 0.0118
